Screening data (PubChem)
The list is not random: actives were taken first. Their share in the collection is about 11%.
HCV inh: HCV inhibition. Huh7.5.1 HCVcc-Cre infection, luciferase reporter, 44 h. Potency, µM (titrated, usually from 41.8 µM), for inactives: at the highest dose activity change, negative = inhibition, most hits filed as inhibitors. 340,000 compounds, 3.4% hits. AID 651820; further: on the % scale 0 is the no-effect control and ±100 the full control effect
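Reporter virus HCVcc-Cre (~0.5 moi) infects cells exposed to compound; seeding density 1,000 cells/well with 4 h settling beforehand. Luminescence, 15 sec read, taken 44 h post-infection following a 15 min RT substrate incubation.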
Pf growth 96h: P. falciparum growth inhibition at 96 hour, primary screen for plastid delayed-death inhibitors; AID 504834; 320,000 compounds, 6.9% hits; Potency, µM (highest dose often 28.7 µM), for inactives: at the highest dose activity change, negative = inhibition, actives largely listed as inhibitors; P. falciparum luciferase reporter growth, 96 h; further: on the % scale 0 is the no-effect control and ±100 the full control effect
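Plates of compound plus infected erythrocytes (2% hematocrit, 0.05% parasitemia final) incubate 96 hours, 37 C, 5% CO2. Detection reagent added; reduced luminescence from the parasites' luciferase reporter flags inhibition.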
NS1 inh: blocks influenza NS1 protein function; AID 2326; Potency, µM (titrated, usually from 46.1 µM), without a hit: at the top dose activity, positive = more growth; 270,000 compounds, 0.4% hits; calls by dose curve; further: actives are rising curves; nearly all actives have a fitted effect of over 50% in size
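Recovery from NS1-induced slow growth read by OD600 in budding yeast switched to galactose assay medium (pH 6.0, -URA) at 1:100 dilution. Compound 23 nl per well; the matching strain lacking NS1 serves as control.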
VACV Venus inh: inhibitors of vaccinia virus (Venus reporter); Vaccinia virus Venus reporter expression, fluorescence; Potency, µM (doses to about 36.5 µM), for the others: at the highest dose activity change, negative = inhibition, actives largely listed as inhibitors; 330,000 compounds, 0.46% hits; AID 720580; calls by dose curve; tested in A549 cells; further: on the % scale 0 is the no-effect control and ±100 the full control effect; nearly all actives have a fitted effect of over 30% in size
Vaccinia mCherry: vaccinia inhibition (mCherry reporter) | Vaccinia virus mCherry reporter infection, fluorescence | Potency, µM (series often up to 36.5 µM), for the others: at the highest dose activity change, negative = inhibition, actives largely listed as inhibitors | 310,000 compounds, 0.63% hits | AID 720579; calls by dose curve; tested in A549 cells; further: on the % scale 0 is the no-effect control and ±100 the full control effect; nearly all actives have a fitted effect of over 35% in size
Pf growth 48h: inhibits P. falciparum growth in the first generation, 48 h | P. falciparum luciferase growth in erythrocytes, 48 h | 310,000 compounds, 5.9% hits | Potency, µM (series often up to 28.7 µM), for inactives: top-dose activity change, negative = inhibition, most hits filed as inhibitors; further: on the % scale 0 is the no-effect control and ±100 the full control effect
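Erythrocytes infected with P. falciparum carrying an integrated firefly luciferase reporter (2% hematocrit, 0.1% parasitemia final) were exposed to compounds in RPMI 1640 with 0.5% Albumax at 37 C, 5% CO2. Growth inhibition was scored as reduced luminescence.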
* = called active by the depositor; i = inactive; ? = inconclusive; / = not tested or not shown; [ ] = dose if it differs, or a comment. Unless noted, the call rests on the fitted dose curve; in most records, active means well fitted inhibition curve with a large enough effect; inconclusive means small, poorly fitted or top-dose-only effect, or another doubt; inactive means no such curve, though single readings can be large or run the other way. Potency means the concentration at half of the fitted maximal effect.

SMILES	HCV inh	Pf growth 96h	NS1 inh	VACV Venus inh	Vaccinia mCherry	Pf growth 48h
CCc1ccc(/C=C2/C(=O)N(C)C(=S)N2CC(=O)OC)s1	-24%	49%	-2%	/	/	-3%
CC(C)(C)N=Cc1c(O)ccc2oc3c(c12)CCCC3	-3%	7%	-57%	/	/	23%[0.00184 µM]
Cc1ccc(CNC(=O)CCn2cc(-c3ccc(F)cc3)nc2-c2ccncc2)cc1	?	?	/	-18%	i	8.3µM*
COC(=O)CCCCCN1C(=O)NC(c2ccccc2)C(C(=O)OCc2ccccc2)=C1C (stereo not given)	-45%	?	-19%	-13%	i	-27%
COc1ccc2nc3ccccc3[n+]([O-])c2c1	3%	/	/	-10%	-10%	/
O=C(Nc1ccccc1)Nc1ncc([N+](=O)[O-])s1	?	-64%	/	?	10µM*	-61%
CC1CCC(C(C)C)C(OP(N)(=O)c2ccccc2)C1 (stereo not given)	3%	?	-8%	/	/	8%
Cc1cccc(NC(=O)COC(=O)C(NC(=O)c2cccc(S(=O)(=O)N3CCOCC3)c2)C(C)C)c1 (stereo not given)	?	/	/	-7%	-12%	/
COCCCC1CCN(C(=O)C2CCC(=O)N(Cc3ccccc3F)C2)CC1 (stereo not given)	/	?	9%	-13%	-2%	-17%
O=C(c1ccco1)N1CCN(Cc2cccc(F)c2)CC1	9%	/	2%	-6%	-13%	10%
c1ccc2c(c1)C(=Nn1cnnc1)c1ccccc1-2	?	12µM*	-36%	0%	8%	3%
COc1ccc(CC2(CO)CCN(S(=O)(=O)c3sccc3C)CC2)cc1	-18%	12µM*	-8%	-20%	-26%	?
CCOP(=O)(OCC)C(NC(=O)C(Cl)Cl)C(Cl)(Cl)Cl (stereo not given)	9%	1%	-8%	/	/	-9%
CN(C)c1ccc(-[n+]2c(-c3ccccc3)cc(-c3ccccc3)cc2-c2ccccc2)cc1	7.1µM*	?	-41%	?	-20%	?
COc1ccc(Oc2nc3c(C)cccn3c(=O)c2/C=C(\C#N)C(N)=O)cc1	-12%	3%	-1%	-7%[7.34 µM]	i[7.34 µM]	?
Cc1nc2c3ccccc3nc(NNC(=O)CCC(=O)N3CCCC(C)C3)n2n1 (stereo not given)	1%	9.3µM*	-4%	/	/	0%
COc1cc(NC(=O)c2cccc(C)c2)ccc1NC(=O)c1cc2ccccc2o1	?	44%	2%	8.9µM*	?	75%
Cc1cc(C)cc(NC(=O)CSc2nc3ccccc3nc2N2CCCCC2)c1	0%	9.3µM*	12%	-4%	i	?
COc1cccc(-n2nnc3c(=O)n(Cc4c(F)cccc4Cl)cnc32)c1	6%	9.3µM*	2%	-5%	i	8%
Cc1onc(-c2c(F)cccc2Cl)c1C(=O)Nc1sc2c(c1C#N)CCC(C(C)(C)C)C2 (stereo not given)	0%	?	4%	-21%	-21%	6.6µM*
Cc1ccc(-n2c(C)nc3c(cnn3-c3ccccc3Cl)c2=O)cc1C	-2%	3.7µM*	-61%	/	/	/
CNC(=S)N(CCc1c(C)[nH]c2ccc(OC)cc12)Cc1cc(OC)c(OC)c(OC)c1	?	15µM*	17%	-25%	?	10µM*
N#C/C(=C\c1cn(-c2ccccc2)nc1-c1cc2ccccc2o1)c1nc2ccccc2[nH]1	3%	0.66µM*	0%	-4%	-15%	1µM*
COc1ccc(/C=C/C(=O)NC2CCCCCC2)cc1S(=O)(=O)N1CCOCC1	-18%	9.3µM*	-1%	0%	-19%	?
CC(=O)c1ccc(N2CCN(C(=O)C3CCCN(S(=O)(=O)c4cnc[nH]4)C3)CC2)cc1 (stereo not given)	-5%	5.9µM*	-6%	/	/	?
SMILES	HCV inh	Pf growth 96h	NS1 inh	VACV Venus inh	Vaccinia mCherry	Pf growth 48h
Cc1cc(C(=O)O)ccc1-n1c(C)ccc1C	/	/	-48%	/	/	/
COC(=O)[C@@]12CCCN1[C@H](c1ccc(-c3ccc(OC)cc3)c(OC)c1)[C@@H]1C(=O)N(C)C(=O)[C@@H]12	?	12µM*	/	-26%	-9%	13µM*
Cc1ccc2[nH]c(CN3CCN(C)C(CCO)C3)c(C)c2c1 (stereo not given)	-12%	?	-5%	/	/	8%
CCCn1c(=N)n(CC(O)COc2ccc(C)cc2)c2ccccc21 (stereo not given)	?	5.2µM*	-1%	-20%	-14%	2.1µM*
O=C(/C(C=Nc1ccc(Br)cc1)=C(/O)c1ccco1)C(F)(F)F	-3%	2.9µM*	-35%	-12%	-26%	228%
COc1cc(CNn2c(C)n[nH]c2=S)cc(Cl)c1OCc1ccccc1	-13%	?	-5%	-18%	-13%	-11%
O=C1CN(C(=O)CSc2nc3ccccc3c(=O)n2Cc2ccc(F)cc2)c2ccccc2N1	?	2.6µM*	?	-26%	-7%	12µM*
COC(=O)C1=C(N)Oc2c(c(=O)oc3ccccc23)[C@]12C(=O)N(C)c1ccccc12	9%	-3%	-33%	-11%	/	0%
CCOc1ccc(CNc2ccc3c(c2)ncn3C(C)(C)C)cc1	?	136%	-6%	-22%	-22%	?
O=C(CCC(=O)NNc1nc2ccccc2c2nc(-c3ccccc3)nn12)NCCCN1CCOCC1	23%	?	/	0%	-12%	37%
COCCNS(=O)(=O)c1ccccc1	1%	45%	-2%	-1%	-9%	/
COc1cc(OC)nc(NC(=O)CN2CCN(c3ccc(F)cc3)CC2)n1	-27%	45%	-5%	/	/	-13%
COc1cc(Nc2nc3ccccc3nc2NS(=O)(=O)c2ccc([N+](=O)[O-])cc2)cc(OC)c1OC	22µM*	?	-2%	-20%	?	?
CCc1cccc(NC(=O)Cn2cccc2)c1	22%	4.7µM*	-11%	/	/	72%
Cc1ccc(-c2nnc(NCc3nc4ccccc4[nH]3)c3ccccc23)cc1S(=O)(=O)N1CCOCC1	?	2.6µM*	?	?	?	12µM*
COC(=O)C1=C(c2ccccc2OCc2ccccc2)C[C@@H]2CC[C@H]1N2C(=O)NCCc1ccc(F)cc1	?	?	/	?	-19%	10µM*
CCC(=O)N1CCCN(S(=O)(=O)c2ccc(C)cc2)C1c1ccc(OC)cc1 (stereo not given)	6%	30%	-8%	-7%	-29%	13µM*
COc1ccc(CNC(=O)C[C@H]2C[C@H](C(=O)N3CCOCC3)[C@@]3(C)c4[nH]c5cc(-c6ccco6)ccc5c4CCN3C2=O)cc1OC	-2%	/	/	-29%	?	/
